According to ChEMBL document CHEMBL5724796, “Tm Shift (DSF) assay results for EUbOPEN Chemogenomics Library” (2024):

Experiments:
Conditions in all cases: Compound concentration 20.0 uM
[1] = target: Tyrosine-protein kinase ABL1 (Homo sapiens) (UniProt P00519)
[2] = target: Bromodomain-containing protein 4 (Homo sapiens) (UniProt O60885)
[3] = target: Cyclin-dependent kinase 2 (Homo sapiens) (UniProt P24941)
[4] = target: Casein kinase I isoform delta (Homo sapiens) (UniProt P48730)
[5] = target: Glycogen synthase kinase-3 beta (Homo sapiens) (UniProt P49841)
Chain of Glycogen synthase kinase-3 beta (Homo sapiens) (P49841 whole entry, looked up): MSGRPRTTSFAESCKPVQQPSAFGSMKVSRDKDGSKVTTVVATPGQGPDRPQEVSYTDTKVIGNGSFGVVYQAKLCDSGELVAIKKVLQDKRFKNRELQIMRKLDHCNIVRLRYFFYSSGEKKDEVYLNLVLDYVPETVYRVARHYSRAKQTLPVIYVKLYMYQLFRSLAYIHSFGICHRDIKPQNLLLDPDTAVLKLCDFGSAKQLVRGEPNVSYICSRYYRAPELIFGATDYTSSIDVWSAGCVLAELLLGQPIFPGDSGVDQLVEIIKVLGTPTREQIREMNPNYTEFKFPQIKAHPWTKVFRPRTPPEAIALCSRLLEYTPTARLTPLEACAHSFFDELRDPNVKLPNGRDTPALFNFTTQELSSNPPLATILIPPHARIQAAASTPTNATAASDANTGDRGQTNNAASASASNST

[6] = target: Mitogen-activated protein kinase 1 (Homo sapiens) (UniProt P28482)
Chain of Mitogen-activated protein kinase 1 (Homo sapiens) (P28482 whole entry): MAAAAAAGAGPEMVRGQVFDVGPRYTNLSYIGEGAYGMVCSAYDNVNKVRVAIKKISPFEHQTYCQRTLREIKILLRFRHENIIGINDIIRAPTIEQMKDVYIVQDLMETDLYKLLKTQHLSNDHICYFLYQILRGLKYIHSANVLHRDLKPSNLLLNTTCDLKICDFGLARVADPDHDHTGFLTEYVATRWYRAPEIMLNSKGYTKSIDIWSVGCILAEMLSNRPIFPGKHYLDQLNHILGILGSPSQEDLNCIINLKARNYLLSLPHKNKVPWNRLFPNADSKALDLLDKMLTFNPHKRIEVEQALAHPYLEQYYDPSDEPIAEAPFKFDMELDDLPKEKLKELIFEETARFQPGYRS

[7] = target: T1, Aurora kinase A (Homo sapiens) (UniProt O14965)
T1 sequence (whole entry): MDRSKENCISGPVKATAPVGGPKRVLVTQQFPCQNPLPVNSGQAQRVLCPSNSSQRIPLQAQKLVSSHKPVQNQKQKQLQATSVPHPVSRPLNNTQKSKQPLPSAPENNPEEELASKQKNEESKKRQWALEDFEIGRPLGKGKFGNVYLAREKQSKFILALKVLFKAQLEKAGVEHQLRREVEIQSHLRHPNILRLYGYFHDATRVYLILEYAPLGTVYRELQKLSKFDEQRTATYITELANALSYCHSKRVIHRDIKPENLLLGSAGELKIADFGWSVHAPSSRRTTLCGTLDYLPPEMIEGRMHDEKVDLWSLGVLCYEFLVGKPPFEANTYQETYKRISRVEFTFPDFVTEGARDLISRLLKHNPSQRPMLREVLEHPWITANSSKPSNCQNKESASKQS

[8] = target: T2, Transcription intermediary factor 1-alpha (Homo sapiens) (UniProt O15164)
T2 sequence (whole entry): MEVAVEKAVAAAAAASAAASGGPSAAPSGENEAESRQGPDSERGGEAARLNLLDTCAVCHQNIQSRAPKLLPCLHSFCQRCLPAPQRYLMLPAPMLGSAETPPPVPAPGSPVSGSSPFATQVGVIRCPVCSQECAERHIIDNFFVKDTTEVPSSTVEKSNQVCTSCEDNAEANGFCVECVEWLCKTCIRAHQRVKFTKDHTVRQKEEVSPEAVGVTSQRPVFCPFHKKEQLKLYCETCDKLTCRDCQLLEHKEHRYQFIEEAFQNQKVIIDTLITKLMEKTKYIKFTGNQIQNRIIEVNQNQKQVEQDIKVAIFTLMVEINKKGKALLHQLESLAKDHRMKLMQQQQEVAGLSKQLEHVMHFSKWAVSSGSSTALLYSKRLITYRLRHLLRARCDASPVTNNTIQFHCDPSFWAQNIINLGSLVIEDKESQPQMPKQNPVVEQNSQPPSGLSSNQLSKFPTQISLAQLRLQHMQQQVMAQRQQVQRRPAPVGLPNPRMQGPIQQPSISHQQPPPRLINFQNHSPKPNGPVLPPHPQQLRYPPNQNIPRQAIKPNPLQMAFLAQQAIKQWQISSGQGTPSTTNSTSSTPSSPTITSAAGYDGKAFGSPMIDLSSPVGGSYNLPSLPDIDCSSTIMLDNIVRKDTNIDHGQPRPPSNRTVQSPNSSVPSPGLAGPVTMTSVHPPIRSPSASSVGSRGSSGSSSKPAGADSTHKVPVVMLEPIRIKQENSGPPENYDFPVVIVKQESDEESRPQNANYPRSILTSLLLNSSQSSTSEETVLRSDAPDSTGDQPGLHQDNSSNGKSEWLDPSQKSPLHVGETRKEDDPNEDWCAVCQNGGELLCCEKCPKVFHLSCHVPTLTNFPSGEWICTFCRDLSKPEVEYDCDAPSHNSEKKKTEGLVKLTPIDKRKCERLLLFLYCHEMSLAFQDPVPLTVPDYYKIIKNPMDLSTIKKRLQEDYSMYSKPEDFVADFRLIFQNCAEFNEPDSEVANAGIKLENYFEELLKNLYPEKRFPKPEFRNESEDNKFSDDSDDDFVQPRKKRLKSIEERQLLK

Chain of Casein kinase I isoform delta (Homo sapiens) (P48730 whole entry, looked up, canonical isoform): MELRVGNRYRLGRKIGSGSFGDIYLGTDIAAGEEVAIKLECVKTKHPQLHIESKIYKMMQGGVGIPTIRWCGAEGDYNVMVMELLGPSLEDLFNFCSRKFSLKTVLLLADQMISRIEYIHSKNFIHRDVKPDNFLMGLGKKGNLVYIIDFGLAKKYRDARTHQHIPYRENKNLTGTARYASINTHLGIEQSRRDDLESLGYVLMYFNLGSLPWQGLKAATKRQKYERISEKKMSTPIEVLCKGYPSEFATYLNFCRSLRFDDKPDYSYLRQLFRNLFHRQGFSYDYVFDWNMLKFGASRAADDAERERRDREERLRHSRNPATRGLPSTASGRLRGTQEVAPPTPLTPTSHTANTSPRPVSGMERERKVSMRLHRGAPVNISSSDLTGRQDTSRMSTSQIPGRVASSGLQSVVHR
Chain of Tyrosine-protein kinase ABL1 (Homo sapiens) (P00519 whole entry): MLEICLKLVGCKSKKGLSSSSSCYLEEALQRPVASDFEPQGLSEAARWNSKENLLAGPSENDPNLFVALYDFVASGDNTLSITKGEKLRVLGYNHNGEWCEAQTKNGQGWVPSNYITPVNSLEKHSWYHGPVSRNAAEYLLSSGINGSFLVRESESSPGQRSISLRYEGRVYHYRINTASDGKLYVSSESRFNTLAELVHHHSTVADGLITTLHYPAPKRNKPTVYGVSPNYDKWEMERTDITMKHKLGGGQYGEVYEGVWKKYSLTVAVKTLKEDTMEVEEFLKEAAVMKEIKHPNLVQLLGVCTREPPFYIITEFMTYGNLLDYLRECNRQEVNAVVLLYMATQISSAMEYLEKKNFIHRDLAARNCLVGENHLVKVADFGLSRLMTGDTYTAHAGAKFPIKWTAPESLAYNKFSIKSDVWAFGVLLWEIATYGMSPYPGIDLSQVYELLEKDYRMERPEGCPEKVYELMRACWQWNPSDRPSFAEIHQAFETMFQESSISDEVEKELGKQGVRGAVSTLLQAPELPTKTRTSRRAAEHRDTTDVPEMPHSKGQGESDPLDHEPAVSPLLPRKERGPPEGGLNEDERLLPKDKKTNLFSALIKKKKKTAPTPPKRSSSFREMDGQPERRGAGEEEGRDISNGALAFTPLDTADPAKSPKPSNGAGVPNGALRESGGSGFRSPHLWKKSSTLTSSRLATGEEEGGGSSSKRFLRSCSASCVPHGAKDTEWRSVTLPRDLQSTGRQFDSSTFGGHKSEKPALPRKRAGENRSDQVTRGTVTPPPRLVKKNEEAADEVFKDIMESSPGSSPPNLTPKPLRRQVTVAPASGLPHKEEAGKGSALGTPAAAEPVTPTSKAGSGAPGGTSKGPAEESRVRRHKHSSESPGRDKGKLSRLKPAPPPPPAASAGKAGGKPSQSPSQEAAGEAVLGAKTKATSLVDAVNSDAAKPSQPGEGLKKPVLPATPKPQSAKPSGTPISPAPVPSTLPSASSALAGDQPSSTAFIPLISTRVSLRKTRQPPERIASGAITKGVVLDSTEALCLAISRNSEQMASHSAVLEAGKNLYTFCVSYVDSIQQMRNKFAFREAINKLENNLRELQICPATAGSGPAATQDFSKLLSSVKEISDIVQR

Row | SMILES | ΔTm [1] | ΔTm [2] | ΔTm [3] | ΔTm [4] | ΔTm [5] | ΔTm [6] | ΔTm [7] | ΔTm [8]
1 | CCCC[C@]1(CC)CS(=O)(=O)c2cc(CNC(CC(=O)O)CC(=O)O)c(OC)cc2[C@@H](c2ccccc2)N1 | 0.44 °C | 0.52 °C | -0.44 °C | -0.45 °C | -0.88 °C | 0.14 °C | -1.84 °C | 0.38 °C
2 | COc1ccc(C(=O)N[C@H](C(=O)N2CCC[C@H]2C(=O)N[C@H](C(=O)C(F)(F)F)C(C)C)C(C)C)cc1 | 0.01 °C | 0.28 °C | 0.69 °C | -0.09 °C | -0.75 °C | 0.2 °C | -1.47 °C | 1.59 °C
3 | CCC(CC)N(CCN(C)C(=O)CCC(=O)O)Cc1cccc(C(=O)Nc2sc3c(c2C(=O)c2cnn(-c4ccc(Cl)c(C(F)(F)F)c4)c2)CCC(C)(C)C3)c1 | -0.27 °C | 1.72 °C | -0.99 °C | -8.05 °C | -4.31 °C | -1.59 °C | -8.72 °C | 1.42 °C
4 | O=C(Nc1ccc2[nH]nc(-c3ccncc3)c2c1)[C@@H]1CCN(CC(=O)N2CCN(c3ccc(-c4ncccn4)cc3)CC2)C1 | 1.95 °C | -1.51 °C | 0.12 °C | 1.66 °C | 1.44 °C | 13.1 °C | 3.82 °C | -0.46 °C
5 | COc1ccc(C2C(C#N)=C(N)OC3=C2C(=O)CC(c2cccc4ccccc24)C3)cc1 (stereo not drawn) | 0.45 °C | -2.45 °C | -0.04 °C | -0.36 °C | -0.68 °C | 0.85 °C | -1.95 °C | 1.45 °C
6 | CC(C)(OCc1cc(-c2cccc(OC3CC3)c2)n(-c2ccccc2Cl)n1)C(=O)O | 0.39 °C | -3.91 °C | -0.19 °C | 0.08 °C | 0.42 °C | 0.09 °C | -2.34 °C | -0.77 °C
7 | CN(C)CCCCC(=O)Nc1ccc(NC(=S)NC(=O)c2ccc(C(C)(C)C)cc2)cc1 | 0.43 °C | -4.74 °C | 0.19 °C | 0.69 °C | 1.54 °C | 0.13 °C | -2.09 °C | -0.79 °C
8 | CCOc1ccc2nc(-c3cccc(OCC(=O)NC(C)C)c3)nc(Nc3ccc(-c4cn[nH]c4)cc3)c2c1 | 0.09 °C | -0.68 °C | 0.3 °C | -1.4 °C | -0.35 °C | -2.16 °C | 0 °C | 0 °C
9 | N=C(N)SCc1ccc(CN2C(=O)C(=O)c3cc(Br)cc(Br)c32)cc1 | -4.26 °C | -11.4 °C | 0 °C | -2.52 °C | -2.8 °C | -1.76 °C | -5.55 °C | 0 °C
10 | Cc1c(CN2CCC(Nc3ncnc4sc(CC(F)(F)F)cc34)CC2)ccc2c1cc(C#N)n2Cc1cn[nH]c1 | 0.97 °C | -1.35 °C | -0.07 °C | 1.61 °C | 0.28 °C | -7.35 °C | -1.51 °C | 0.6 °C
11 | N[C@@H](CC(=O)N1CCN(C(c2ccc(F)cc2)c2ccc(F)cc2)CC1)C(=O)N1Cc2ccccc2C1 | -0.03 °C | 0.11 °C | -3.61 °C | -0.26 °C | 0 °C | 0 °C | 0 °C | -6.21 °C
